Most compounds without a hit are left out; they make up all but 7.4% or so of the library.
FLuc counter: firefly luciferase modulation, counter-screen for miR-21 project; P08659; purified FLuc, Km substrates, luminescence inhibition; Potency, µM (titrated, usually from 57.5 µM), most hits filed as inhibitors; actives 6.9% (n = 360,000); AID 588342; further: nearly all actives have a fitted effect of over 55% in size
Target sequence (P08659 whole entry, looked up): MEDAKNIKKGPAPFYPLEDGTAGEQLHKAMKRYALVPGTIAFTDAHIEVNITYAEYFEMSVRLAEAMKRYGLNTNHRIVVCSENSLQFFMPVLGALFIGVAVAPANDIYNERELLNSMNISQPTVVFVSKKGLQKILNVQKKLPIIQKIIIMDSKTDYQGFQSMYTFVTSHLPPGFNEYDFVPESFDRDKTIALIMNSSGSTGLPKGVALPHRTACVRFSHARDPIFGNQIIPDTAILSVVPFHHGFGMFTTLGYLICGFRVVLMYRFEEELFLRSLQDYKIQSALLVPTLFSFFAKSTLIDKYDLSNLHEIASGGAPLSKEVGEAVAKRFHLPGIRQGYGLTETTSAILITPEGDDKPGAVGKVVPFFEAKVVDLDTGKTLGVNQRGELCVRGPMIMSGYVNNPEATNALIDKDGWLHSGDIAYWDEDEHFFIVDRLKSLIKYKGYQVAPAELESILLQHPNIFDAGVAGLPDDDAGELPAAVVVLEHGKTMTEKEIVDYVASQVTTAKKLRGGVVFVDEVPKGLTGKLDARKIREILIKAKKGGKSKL
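Purified P. pyralis luciferase, 10 nM final, with Km-level 10 uM D-luciferin and 10 uM ATP in 50 mM Tris acetate pH 7.5, 10 mM Mg acetate, 0.01% Tween-20, 0.05% BSA; 6-point qHTS titration about 60 µM downward; luminescence read.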
SMN2 splice enh: enhancers of SMN2 splice variant expression; HEK293 SMN2-luciferase splicing reporter, luminescence, 30-36 h; Potency, µM (titrated, usually from 46.1 µM), usual class: activators; actives 2.8% (n = 210,000); further: nearly all actives have a fitted effect of over 55% in size
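qHTS luciferase splicing reporter: luminescence rises when SMN2 exon 7 is included in transfected HEK293 cells. Compound exposure lasted 30-36 h at 37C, with 4.5 mM final sodium butyrate as control, followed by a ONE-Glo read.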
ELG1 genotoxic: induces genotoxicity in HEK293T cells with luciferase-tagged ELG1. AID 504466. Potency, µM (doses to about 46 µM), most hits filed as activators. HEK293T ELG1-luciferase reporter, luminescence, 16 h. actives 1.3% (n = 330,000); further: nearly all actives have a fitted effect of over 60% in size
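HEK293T cells expressing luciferase-tagged ELG1 were exposed to compound or DMSO vehicle for 16 hr at 37 °C and 5% CO2. Luciferase activity was then measured with ONE-Glo after 30 min at room temperature.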
NPC1 prom act: activates the NPC1 promoter | Potency, µM (top dose mostly 9.22 µM), hits mostly activators | actives 2.4% (n = 320,000) | Huh7 NPC1 promoter luciferase reporter, 24 h; further: nearly all actives have a fitted effect of over 60% in size
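Stably transfected Huh7 (NPC1 promoter→luciferase), 1500 cells/well in Opti-MEM + 10% FBS, 2 h settle, then compound 24 h at 37 °C. Luminescence after 10 min with Amplite reagent.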
Rab9 promoter act: activates the Rab9 promoter | Potency, µM (doses to about 9.22 µM), actives largely listed as activators | actives 2.8% (n = 320,000) | Huh7 Rab9 promoter-luciferase reporter, luminescence, 24 h; further: nearly all actives have a fitted effect of over 60% in size
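Huh7 cells stably carrying Rab9 promoter–luciferase reporter, plated 1500 cells/well, compound added after 2 h and incubated 24 h at 37 °C; luciferase luminescence then read after 10 min with detection reagent.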
Hits are given with their value; . = inactive; ? = inconclusive; / = no result given; [ ] = remark or other dose. The call rests on the fitted dose curve; in most records, active means well fitted curve in the direction sought with a large enough effect; inconclusive means small, poorly fitted or top-dose-only effect, or another doubt; inactive means no such curve, though single readings can be large; an effect the other way counts as inactive or inconclusive.

SMILES	FLuc counter	SMN2 splice enh	ELG1 genotoxic	NPC1 prom act	Rab9 promoter act
CCOC(=O)c1sc2nc(CC(=O)OC)nc(NCc3ccco3)c2c1C	.	.	.	.	.
CSc1nsc(N/N=C/c2ccccc2)c1C#N	?	.	.	.	.
c1ccc(-c2ccc(-c3ccccn3)nn2)nc1	1.3µM	7.1µM	.	0.32µM	0.32µM
CCCC1c2c(ccc3ccccc23)Oc2ccc3ccccc3c21	/	.[9.22 µM]	/	/	/
COc1ccc(C)cc1NC(=O)NCc1ccc2c(c1)CCN2C(=O)c1ccccc1	.	/	/	/	/
COc1cc(C(=O)CC2(O)C(=O)N(Cc3ccccc3Cl)c3ccccc32)cc(OC)c1OC (stereo unspecified)	.	.	/	/	/
Cc1ccc(C(=O)NC(=S)NCC2CCCO2)cc1Br (stereo unspecified)	19µM	20µM	.	.	.
C/C(C/C(C)=C1/SC(=S)NC1=O)=C1\SC(=S)NC1=O	26.9µM	.	.	.	.
COc1cccc(Oc2nnnn2-c2ccccc2)c1	16.9µM	/	?	?	3.98µM
Cc1ccc2c(c1)c(=O)c(C(=O)c1ccc3c(c1)OCO3)cn2Cc1cccc(F)c1	.	.	/	/	/
Cc1ccc2nc(NC(=O)c3ccc(N4C(=O)CCC4=O)cc3)sc2c1	?	.	.	.	.
O=C(CSc1ncnc2c1nnn2-c1ccc(F)cc1)NCc1ccco1	.	.	.	.	.
CCOC(=O)N1CCN(c2ccc(S(=O)(=O)N(Cc3ccccc3)Cc3ccccc3)cn2)CC1	.	.	11.6µM	.	.
O=C(CSc1nnc(-c2ccco2)o1)c1ccccc1Cl	27µM	.	.	.	?
Cn1cccc1/C=N/n1c(-c2ccc(C(C)(C)C)cc2)n[nH]c1=S	21µM	.	.	.	.
COc1cc(/C=N/N=C2/NC(=O)C(CC(=O)O)S2)ccc1OCc1ccc(Cl)cc1 (stereo unspecified)	19µM	11µM	?	.	.
CCc1ccc(OCC(=O)N2c3ccccc3CCc3ccccc32)cc1	.	/	.	.	.
COC(=O)N/N=C\c1cccc(OC(=O)c2cccs2)c1	.	.	.	.	.
CC/C(=N\NC(=O)c1csc(C)c1C)c1cccs1	2.4µM	14µM	?	2µM	1.1µM
O=C(Nc1ccc(-c2cn3c(n2)SCC3)cc1)c1ccco1	8.49µM	/	?	2.51µM	0.891µM
CN(C)c1ccc(NC(=S)NCC2CCCO2)cc1 (stereo unspecified)	?	12.6µM	?	.	.
Nc1nc(CSc2ncccn2)nc(Nc2ccccc2)n1	24µM	14µM	?	4.5µM	4µM
CCS(=O)(=O)N1CCc2cc(C(=O)NCc3ccc(Cl)cc3)ccc21	.	/	/	/	/
COc1ccc(-c2coc3cc(O)ccc3c2=O)c(OC)c1	/	.	/	/	/
C=CCOC(=O)C1(C(NC(=O)OC)c2ccccc2)C(=O)Cc2ccccc21 (stereo unspecified)	/	.	/	/	/
SMILES	FLuc counter	SMN2 splice enh	ELG1 genotoxic	NPC1 prom act	Rab9 promoter act
CC(C)C(=O)N1CCN(c2nc(-c3ccc(Cl)cc3)cs2)CC1	.	/	.	.	.
CCOc1ccc(-n2nc3cc(C)c(NC(=O)c4cc(OCC)c(OCC)c(OCC)c4)cc3n2)cc1	.	.	/	/	/
CCOc1ccc(CN2C(=O)c3ccccc3Sc3ccc(C(=O)NC4CCC(C)CC4)cc32)cc1 (stereo unspecified)	.	.	/	/	/
CCOC(=O)c1sc2nc3c(cc2c1N)COC(C)(CC)C3 (stereo unspecified)	1.3µM	10µM	?	0.79µM	0.79µM
COc1cc(NC(=O)NCCn2nnc3cc(S(=O)(=O)N(C)C)ccc32)cc(OC)c1OC	.	/	/	/	/
COc1cc(/C=C2\SC(=N)N(c3ccc(F)cc3)C2=O)ccc1O	.	.	.	.	.
COc1ccc(-n2cc(C(=O)OCc3ccc(F)c(F)c3)c3ccccc3c2=O)cc1	.	/	/	/	/
Brc1c(-c2ccc3c(c2)OCO3)nc2ncccn12	23.9µM	/	?	.	?
CN(C)CCCNC(=O)C(=O)NCC(c1ccc2c(c1)OCO2)N1CCOCC1 (stereo unspecified)	.	/	/	/	/
Cc1cn2c(=O)cc(COC(=O)c3cccc(NC(=O)COc4ccccc4)c3)nc2s1	.	/	/	/	/
COc1ccc(/C(N)=N/OC(=O)CSc2ccc(C)cc2)cc1	?	.	.	.	.
O=C1Nc2ccccc2Nc2ncccc21	.	?	.	.	.

Bioassay records deposited in PubChem by National Center for Advancing Translational Sciences (NCATS).
